Measurements from PubChem BioAssay AID651956 (Broad Institute, 2012).
Results with a measured potency or affinity are listed apart. Results filed as inconclusive are left out. The source made the active and inactive calls.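 The calls were made as follows: active = in every test run, a fitted half-maximal concentration for signal decrease at or below twice the highest tested concentration; inconclusive = runs disagree, flat 30 to 70% decrease, or poor fit; inactive = the rest.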

Assay: miR-122 activators in hepatoma reporter cells, dose response, cell-based, Huh7 psiCHECK-miR122, Renilla luciferase, cherry-picked (AID 651956);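 also: Renilla luciferase from a miR-122 sensor reporter so lower signal means miR-122 activation; 0% = median neutral control wells and -100% = median positive control wells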
Details: 48 h; series mostly up to 35 µM; activity change, negative = signal decrease: at the top concentration

Activity change, negative = signal decrease, inactive:
Cc1[nH]c(=O)c(C#N)cc1-c1ccccc1 -28.5%
CCNC(=O)C[C@H]1CC[C@@H]2[C@@H](COc3ccc(NC(=O)c4cccc(C(F)(F)F)c4)cc3C(=O)N2C)O1 32.7%
COC(=O)C[C@@H]1CC[C@H]2[C@@H](COc3ccc(NC(=O)Nc4ccccc4C)cc3C(=O)N2C)O1 13.5%
CCOc1ccc(C(CCc2ccccc2)NC(=O)c2ccccc2F)cc1OCC (centres undefined) 122%
COCC(=O)Nc1ccc2c(c1)C(=O)N(C)[C@@H]1CC[C@H](CC(=O)Nc3cn(C)nc3C)O[C@H]1CO2 -30.8%
CO[C@H]1CN(C)C(=O)c2cc(NC(C)=O)ccc2OC[C@@H](C)N(C(=O)c2ccccn2)C[C@H]1C 111%
COCC(=O)N(C)C[C@H]1Oc2cc(-c3ccccc3F)ccc2S(=O)(=O)N([C@@H](C)CO)C[C@@H]1C -55.7%
CC(=O)Nc1ccc2c(c1)C(=O)N(C)[C@H]1CC[C@H](CC(=O)NC3CCCCC3)O[C@@H]1CO2 -8.52%
CN1C(=O)c2cc(NC(=O)Cc3ccccc3)ccc2OC[C@H]2O[C@@H](CC(=O)NCc3ccc(Cl)cc3)CC[C@@H]21 119%
CN(C[C@H]1N[C@@H](CO)[C@H]1c1ccc(-c2cccc(F)c2)cc1)C(=O)C1CCC1 282%
O=C(Nc1ccccc1F)N1C[C@H]2[C@@H](c3ccccc31)[C@@H](CO)N2C(=O)C1CC1 -13.7%
Fc1ccccc1-c1nc(-c2ccncc2)no1 44.4%
Cc1cc(C)cc(NC(=O)Nc2ccc3c(c2)C(=O)N(C)[C@@H]2CC[C@H](CC(=O)O)O[C@@H]2CO3)c1 73.4%
COC(=O)C[C@H]1CC[C@H]2[C@H](COc3ccc(NC(=O)NC(C)C)cc3C(=O)N2C)O1 -0.168%
COCCN(C[C@H]1[C@@H](c2ccccc2)[C@H](CO)N1C(=O)C1CCC1)C(C)=O -22.6%
Cc1cc(C(F)F)n2ncc(C(=O)NCCc3ccccc3Cl)c2n1 14.9%
CN(C)CCCNC(=O)C[C@H]1CC[C@H]2[C@H](COc3ccc(NC(=O)c4cccc(F)c4)cc3C(=O)N2C)O1 55.7%
Cc1nnsc1Sc1cccc(C(F)(F)F)c1 39.2%
CO[C@@H]1CN(C)C(=O)c2ccc(NS(=O)(=O)c3cccc(F)c3)cc2OC[C@@H](C)NC[C@H]1C 19.1%
c1ccc(-c2nnc3n2CCCC3)cc1 -17.3%
C/C=C/c1ccc([C@H]2[C@H](CO)N(C(C)=O)[C@H]2CN(C)C(=O)c2ccccn2)cc1 -23.3%
COc1ccc(CNC(=O)NCCc2c[nH]c3ccccc23)cc1 -1.23%
Cc1ccc(-c2ccc3c(c2)O[C@H](CN(C)C(=O)CC2CC2)[C@H](C)CN([C@@H](C)CO)S3(=O)=O)cc1 -108%
COc1cccc(NC(=O)Nc2ccc3c(c2)C(=O)N(C)C[C@@H](OC)[C@@H](C)CN[C@H](C)CO3)c1 16.7% [at 30 µM]
COc1ccc(NC(=O)N(C)C[C@@H]2Oc3cc(C#CCC(C)C)ccc3S(=O)(=O)N([C@@H](C)CO)C[C@@H]2C)cc1 -12.5%
CN(C)CCNC(=O)C1CC(=O)N(c2ccc(F)c(Cl)c2)C1 (centres undefined) -26.6%
Cc1cc(C(=O)Nc2ccc3c(c2)C(=O)N(C)[C@H]2CC[C@H](CC(=O)N[C@@H](C)c4ccccc4)O[C@H]2CO3)no1 4.71%
O=C(Nc1nc(-c2cc3ccccc3o2)cs1)c1ccc(S(=O)(=O)N2CCCC2)cc1 -43.6%
CC(C)C(=O)Nc1ccc2c(c1)C(=O)N(C)[C@H]1CC[C@H](CC(=O)O)O[C@H]1CO2 115%
NS(=O)(=O)c1ccc(Nc2nc(-c3cccnc3)cs2)cc1 -28.5%
CCC(=O)NC[C@H]1[C@H](c2ccc(C3=CCCC3)cc2)[C@H](CO)N1C(C)=O -24.8%
CN1C(=O)c2cc(NC(=O)Cc3ccccc3)ccc2OC[C@H]2O[C@@H](CC(=O)NC3CCC3)CC[C@@H]21 6.97%
COCC(=O)Nc1ccc2c(c1)C(=O)N(C)[C@@H]1CC[C@@H](CC(=O)NCCCN(C)C)O[C@@H]1CO2 -13.9%
Cc1cc(C)cc(NC(=O)c2ccc(CSc3nnc(C)s3)cc2)c1 -31.2%
C/C=C/c1ccc([C@@H]2[C@@H](CNC(=O)c3ccncc3)N(C(=O)CC)[C@H]2CO)cc1 -20%
C[C@H](NC(=O)C[C@@H]1CC[C@H]2[C@H](COc3ccc(NS(=O)(=O)c4ccc(Cl)cc4)cc3C(=O)N2C)O1)c1ccccc1 70.4%
CCN(CC)S(=O)(=O)c1ccc(NC(=O)Nc2cccc(C(F)(F)F)c2)cc1 146%
CO[C@H]1CN(C)C(=O)c2ccc(NS(C)(=O)=O)cc2OC[C@H](C)N(C(=O)CN(C)C)C[C@H]1C -7.02%
O=C(COC(=O)Cc1ccc(S(=O)(=O)N2CCOCC2)s1)Nc1ccc2c(c1)OCO2 -26.8%
